# Results reported in PubChem BioAssay AID1259350 (ICCB-Longwood Screening Facility, Harvard Medical School, 2017).
# The list shows a part of the results. Values without a mark were called inactive. Calls of active or inactive are those of the source.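 How the source made its calls: active means inhibition score of 15 or more, meaning 100 minus mean polarization as percent of control over three replicates; inactive means the rest.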
# Biological target: Guanine nucleotide-binding protein G(i) subunit alpha-3 (Rattus norvegicus) (UniProt P08753)
# Test: GIV-Galphai3 interaction disruptors, retest – biochemical, fluorescence polarization, FITC-GIV peptide, rat Galphai3, confirmation (AID 1259350);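 further: lower mP means peptide displaced from Galphai3 so more inhibition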
# Details: FITC-GIV peptide binding to Galphai3, fluorescence polarization; at 100 µM; hits give low values
# Guanine nucleotide-binding protein G(i) subunit alpha-3 (Rattus norvegicus), sequence (P08753 whole entry, looked up): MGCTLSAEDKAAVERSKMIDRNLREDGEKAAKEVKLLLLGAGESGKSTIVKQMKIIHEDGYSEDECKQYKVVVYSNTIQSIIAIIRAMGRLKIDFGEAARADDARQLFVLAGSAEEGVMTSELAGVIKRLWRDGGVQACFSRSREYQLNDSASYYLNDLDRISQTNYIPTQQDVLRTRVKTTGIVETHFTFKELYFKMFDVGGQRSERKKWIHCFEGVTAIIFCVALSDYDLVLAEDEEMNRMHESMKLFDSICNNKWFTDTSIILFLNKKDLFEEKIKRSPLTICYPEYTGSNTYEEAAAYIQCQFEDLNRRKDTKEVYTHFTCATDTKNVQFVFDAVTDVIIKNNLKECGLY
row,Structure (SMILES),fluorescence polarization
1,Cn1cccc1/C=C1\C(=O)NC(=S)N(c2ccccc2)C1=O,51.3 mP (active)
2,COc1ccc(N=Nc2c(-c3ccc(OC)cc3)[nH]oc2=O)cc1,72.7 mP
3,Cc1ccc(N2C(=O)/C(=C/c3ccc(OCC(=O)O)c(Br)c3)C(=O)NC2=S)cc1,60.7 mP (active)
4,O=C(O)c1c2ccccc2[nH]c2c1oc1cc(=O)ccc12,71.6 mP
5,CC(=O)Nc1ccc(Nc2c3c4c(cccc4[nH]c2=O)C(=O)c2ccccc2-3)cc1,39.3 mP (active)
6,CC1=NOC(=O)C1C(c1cccc(Br)c1)c1c(C)[nH]n(-c2ccccc2)c1=O (centres undefined),37.2 mP (active)
7,COc1ccccc1N1C(=O)/C(=C/c2ccc(Cl)cc2)C=C1c1ccccc1,77.8 mP
8,COC(=O)Cn1nc2c(-c3nc(-c4ccc(Cl)cc4)no3)cccn2c1=O,83.1 mP
9,CCOc1cc(/C=C2/C(=O)N(c3nn[nH]n3)N=C2C)cc(Cl)c1OCC,69.8 mP
10,COc1ccccc1CNc1ncc2nc(-c3ccccc3)oc2n1,63.8 mP
11,CCOC(=O)c1nc2cc(C)c(C)cc2nc1NC1CCCCC1,88.9 mP
12,Cc1nn(-c2ccccc2)c2sc(-c3noc(-c4ccccc4F)n3)cc12,78.5 mP
13,CC(=O)Oc1cccc2c1C(=O)C=CC2=O,73.2 mP
14,O=C(NN=c1c(=O)c2ccccc2c1=O)c1ccncc1,66.7 mP
15,Cc1ccc(C(=O)N2CCc3cc(CNC(=O)c4ccc(Br)cc4)ccc32)cc1,85.2 mP
16,COC1=C(N2CCOCC2)C(=O)c2ccccc2C1=O,68 mP
17,N#CSc1cc(SC#N)c(N)nc1N,25.2 mP (active)
18,O=C(O)c1cc(NS(=O)(=O)c2ccc3c(c2)CCCC3)cnc1N1CCOCC1,43 mP (active)
19,CCC(=O)N1CCc2cc(N3CC(C(=O)N4CCN(C(C)C)CC4)CC3=O)ccc21 (centres undefined),64.3 mP (active)
20,N#CC(C#N)=C(C#N)/C=C/n1c2ccccc2c2ccccc21,50.6 mP (active)
21,COc1ccc(Nc2cc(C(=O)NCCCN(C)c3ccccc3)c3ccccc3n2)c(OC)c1,84 mP
22,CCOC(=O)C1=C(C)N(c2ccc(OC)cc2)C(=O)/C1=C\c1ccco1,77.8 mP
23,O=C(O)CCC(C(=O)O)N1C(=O)/C(=C\c2ccco2)SC1=S (centres undefined),41.8 mP (active)
24,Cc1ccc(NC(=O)c2nc[nH]c2C(=O)N2CCCCC2)c(C(=O)c2ccccc2)c1,54.4 mP (active)
